77 compounds from PubChem BioAssay AID489025 (Southern Research Specialized Biocontainment Screening …, 2010) can be followed below.

As usually defined, the viability is a read-out of living cells in per cent, often relative to untreated cells.

Structures are written as SMILES. The campaign covered roughly 2,300 compounds. About 790 (34%) were called active. How the calls were made is not given here. Some of the results follow. Measured potencies and affinities stand elsewhere.

A short description of the experiment: THP-1 cell cytotoxicity, dose response, cytotoxicity control for non-replicating M. tuberculosis project (AID 489025). The conditions noted are these: THP-1 cell viability; series mostly up to 40 µM; viability: at the top concentration.
As to `CCOC(=O)Cn1cc(C#N)c2ccccc21`, the “viability” value is 93.9% (inactive).

Take `CC1CCC/C(=C\Nc2ccc(C(=O)O)c(O)c2)C1=O` (configuration not stated): the “viability” value was 110% (inactive).

For the compound `Cc1cccnc1NC(=O)C1COc2ccccc2O1` (configuration not stated), the “viability” value was 94.9% (inactive).

For `N=c1oc2ccccc2cc1C(=O)Nc1ccccc1`, the “viability” value is 98.9% (inactive).

Turning to `Cc1cc(Cl)ccc1N(CC(=O)NCc1ccccc1)S(C)(=O)=O`, the “viability” value was 107% (inactive).

As to `CC(=O)c1ccc(NC(=O)c2cc(CC(C)C)on2)cc1`, the “viability” value was 106% (inactive).

Consider `CN(CCS(=O)(=O)c1ccc(Cl)cc1)Cc1cccnc1`, for which the “viability” value was 92.2% (inactive).

Regarding `O=C(COc1ccc(Br)cc1)N/N=C1/SCC(=O)N1Cc1ccccc1`, the “viability” value was 73.2% (inactive).

In the case of `O=C(NC(=S)N1CCN(C/C=C/c2ccccc2)CC1)c1ccco1`, the “viability” value was 95.4% (inactive).

As to `O=C(Nc1nnc(COc2ccc(Cl)cc2)s1)c1ccco1`, the “viability” value is 112% (inactive).

`COC(=O)C(C)Oc1ccc2cc(-c3ccccc3)c(=O)oc2c1` (configuration not stated): the “viability” value is 107% (inactive).

As to `COc1ccc(NC(=O)C(=O)NNC(=O)C(C)Oc2ccc(Cl)cc2Cl)cc1` (configuration not stated), the “viability” value was 82% (inactive).

Turning to `C=CCN(CC=C)C(=O)Cc1ccc(F)cc1`, the “viability” value is 99.9% (inactive).

In the case of `C=C(C)C1Cc2c(C)nn(-c3nc(C)cc(C)n3)c2C1` (configuration not stated), the “viability” value is 70.6% (inactive).

Take `CCOC(=O)Cn1c(-c2ccccc2)ccc(C#N)c1=O`: the “viability” value was 110% (inactive).

Regarding `O=C1c2cccc3cc([N+](=O)[O-])cc(c23)C(=O)N1c1ccccc1O`, the “viability” value is 99.6% (inactive).

With `O=[N+]([O-])c1cnc(Nc2ccc(Cl)cn2)c([N+](=O)[O-])c1`, the “viability” value is 82.7% (inactive).

`NCCNc1ccc([N+](=O)[O-])c2cccnc12`: the “viability” value is 94.5% (inactive).

`CC(=O)Nc1ccc(OC(=O)c2ccc(Br)c([N+](=O)[O-])c2)cc1`: the “viability” value was 84.4% (inactive).

With `O=c1cc(-c2ccccc2Cl)oc2ccc([N+](=O)[O-])c(O)c12`, the “viability” value is 75.4% (inactive).

Regarding `Cc1ccc(OC(=O)c2sc3ncn(C)c(=O)c3c2C)cc1`, the “viability” value is 107% (inactive).

As to `CC(C)CN1C(=O)/C(=C(/C#N)C(=O)NC2CCCCC2)c2ccccc21`, the “viability” value was 87.7% (inactive).

In the case of `Cc1ccc(NC(=O)CO/N=C/c2ccccc2C)c(C)c1`, the “viability” value is 83.8% (inactive).

In the case of `COc1cc2[nH]c(Cl)c([N+](=O)[O-])c2cc1OC`, the “viability” value was 93.2% (inactive).

For `CCOC(=O)c1csc(COc2ccc(OC)cc2)n1`, the “viability” value was 117% (inactive).

Take `O=C(NCc1nnc(SC/C=C/c2ccccc2)o1)c1ccco1`: the “viability” value is 104% (inactive).

For the compound `O=C(CCNc1cccc(Cl)c1)c1ccco1`, the “viability” value is 90.1% (inactive).

For `COC(=O)CCc1nc2c(C#N)c(-c3ccc(Cl)cc3)ccn2n1`, the “viability” value is 110% (inactive).

`O=C(CC1CCCC1)OCn1nnc2ccccc2c1=O`: the “viability” value was 113% (inactive).

For `CCCCCCCCCCn1cc(C(C)=O)c(=O)[nH]c1=O`, the “viability” value is 96% (inactive).

For `O=C(N/N=C/c1ccccn1)c1cc([N+](=O)[O-])cc([N+](=O)[O-])c1`, the “viability” value is 88.4% (inactive).

`O=C(O/N=C/c1ccc2c(c1)OCO2)c1ccc([N+](=O)[O-])cc1`: the “viability” value was 106% (inactive).

On to `CCOC(=O)COc1ccc2c(=O)c(-c3ccccc3)coc2c1`, for which the “viability” value is 99.1% (inactive).

In the case of `COc1ccc2c([N+](=O)[O-])c(N3CCCC3)[nH]c2c1`, the “viability” value was 107% (inactive).

Turning to `CC(C)(C)NCc1cc(Br)ccc1OC1CCCC1`, the “viability” value was 85.1% (inactive).

With `CC(C)(C)c1cc(CN2CCN(CCO)CC2)cc(C(C)(C)C)c1O`, the “viability” value is 117% (inactive).

With `CN(C)CCC(=O)N1c2ccccc2Sc2ccc(C(F)(F)F)cc21`, the “viability” value was 91.5% (inactive).

As to `O=C(NCC1CCCCC1)c1ccco1`, the “viability” value is 124% (inactive).

On to `Brc1c(-c2ccc3c(c2)OCO3)nc2ncccn12`, for which the “viability” value is 95.2% (inactive).

`CCn1cc(C(=O)O)c(=O)c2cc(F)c(N3CCN(C(=S)NC(=O)c4ccccc4)CC3)cc21`: the “viability” value was 85.6% (inactive).

Turning to `CCCNC(=O)NC(=O)COc1ccc2oc3ccccc3c2c1`, the “viability” value is 102% (inactive).

Regarding `CC(C)(C)c1ccc(S(=O)(=O)NNC(=O)c2cc3ccccc3[nH]2)cc1`, the “viability” value is 81.2% (inactive).

With `COc1ccc(C(=O)CCS(=O)(=O)c2ccc(C)cc2)cc1OC`, the “viability” value was 98.5% (inactive).

On to `COCCSc1nnc(NC(=O)CCS(=O)(=O)Cc2ccccc2)s1`, for which the “viability” value was 106% (inactive).

With `CC(C)Cc1nnc(NC(=O)CCS(=O)(=O)c2ccc(Cl)cc2)s1`, the “viability” value is 106% (inactive).

`O=C(COC(=O)c1ccccc1)NCc1cccs1`: the “viability” value is 107% (inactive).

In the case of `O=C(COc1ccc2ccccc2c1)Nc1nccs1`, the “viability” value is 121% (inactive).

Take `CCOC(=O)c1csc(NC(=O)COc2ccc(Cl)cc2Cl)n1`: the “viability” value was 104% (inactive).

On to `CCOC(=O)c1ccc(-n2c(CCC(=O)O)ccc2-c2cccs2)cc1`, for which the “viability” value is 119% (inactive).

On to `Cc1ccc(OC(=O)c2ccc(Br)o2)cc1`, for which the “viability” value is 86% (inactive).

`CC(=O)NCCOC(=O)Nc1sc(=S)n(C)c1C`: the “viability” value was 111% (inactive).

Turning to `O=C(CCNc1cccc(Cl)c1)c1cccs1`, the “viability” value is 109% (inactive).

Regarding `NC(=S)n1[nH]c(-c2ccc([N+](=O)[O-])cc2)c(N=Nc2ccc(O)cc2)c1=O`, the “viability” value is 82.1% (inactive).

`Cc1ccccc1-n1c(C)cc(/C=N/NC(=O)c2ccncc2)c1C`: the “viability” value is 92.3% (inactive).

Consider `Cc1ccc(/C=N/NC(=O)c2ccncc2)o1`, for which the “viability” value was 97.5% (inactive).

For the compound `Cc1ccc(OCCCCn2ccnc2)c([N+](=O)[O-])c1`, the “viability” value is 78.2% (inactive).

For `c1ccc2cc(OCCCn3ccnc3)ccc2c1`, the “viability” value was 78% (inactive).

For `Cc1cc(OCc2cc(C(=O)N(C)CCc3cnn(C)c3)no2)cc(C)c1Cl`, the “viability” value is 81.1% (inactive).

As to `Cc1cc(OCCCn2ccnc2)ccc1C(C)C`, the “viability” value is 70.4% (inactive).

As for `c1ccc(-c2ccccc2OCCCCn2ccnc2)cc1`, the “viability” value is 76.9% (inactive).

Take `COc1ccc(-c2noc(-c3cc4ccccc4oc3=O)n2)cc1`: the “viability” value was 104% (inactive).

For the compound `CCCOc1ccc(N2CC(C(=O)Nc3ccccn3)CC2=O)cc1` (configuration not stated), the “viability” value is 113% (inactive).

Turning to `O=S(=O)(Nc1nccs1)c1ccc(NCc2cc(Br)cc(Br)c2O)cc1`, the “viability” value is 102% (inactive).

Regarding `COCC(=O)Nc1ccccc1NC(C)=O`, the “viability” value was 104% (inactive).

For the compound `S=C(Nc1ccc2c(c1)OCO2)Nc1ccc2c(c1)OCO2`, the “viability” value is 90% (inactive).

Take `O=C1CC(Sc2ncccn2)C(=O)N1c1ccccc1C(F)(F)F` (configuration not stated): the “viability” value was 113% (inactive).

For the compound `CCOc1c(OC(C)=O)ccc(/C=C2\N=C(SCC)SC2=O)c1[N+](=O)[O-]`, the “viability” value is 121% (inactive).

`Cc1c(C(=O)N(C)C)sc2nc(-c3ccccn3)[nH]c(=O)c12`: the “viability” value is 95.8% (inactive).

`CCCCOC(=O)c1ccc(NC(=O)C2CCCO2)cc1` (configuration not stated): the “viability” value was 81% (inactive).

For the compound `COCCNC(=O)c1cc2cc(Cl)cc(Cl)c2oc1=O`, the “viability” value was 106% (inactive).

For `COC(=O)c1cc2c(ccc3ccccc32)oc1=O`, the “viability” value is 77.5% (inactive).

Consider `C=CCOc1ccc(CNCCO)cc1OCC`, for which the “viability” value is 115% (inactive).

With `O=S(=O)(c1ccc(Cl)c2ccccc12)N1CCCC1`, the “viability” value is 89.1% (inactive).

`CN(C(=O)COC(=O)c1ccc([N+](=O)[O-])cc1Cl)C1CCCCC1`: the “viability” value is 113% (inactive).

For `N#Cc1cc(N)ccc1-n1cccc1`, the “viability” value was 92.9% (inactive).

With `Cc1cc(C(=O)N/N=C/c2ccc(OC(=O)c3ccccc3Br)cc2)n[nH]1`, the “viability” value is 109% (inactive).

As for `Cc1cc2ccccc2n1CCNC(=O)C(C)(C)C`, the “viability” value was 95.9% (inactive).
